# Laboratory results as given in the supplement of paper PMC8728848.
# This is one part of a sample in which the strongest signals are shown more often than they occur.
# B1: MpL2 (Macrolepiota procera) (protein)
# chain: MSTQVSSGQTYKITNVKAGTVIRLSGEDNKSIIGYPYHSGKNQQWTFNWTGKAWTLRSASSGSYLGIEGTPADGTRLVAVNDPFEWHIWRDEANENAFRIFVPFTNYNLDLSGYGDTTPGTPVQLWWTWEGLHQTWTIDRP
# Key:
# Test in all cases: glycan array binding signal (z-score within array); higher = stronger binding
# Details in all cases: glycan notation: IUPAC condensed, linker removed; mutation: D22R
# [1] = target: Fuc(a1-2)Gal(b1-3)GlcNAc(b1-3)GalNAc
# Procedure, shortened: (§1)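 The binding signal is a Z-score computed within each array. Data were drawn from 3228 arrays in the Consortium for Functional Glycomics database, restricted to those with a known protein sequence. Scores were averaged over arrays of the same protein sequence at different concentrations or buffers, and over linkers, and negative values can be taken as non-binding.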
# [2] = target: Fuc(a1-2)Gal(b1-3)[Fuc(a1-4)]GlcNAc(b1-2)Man(a1-3)[Fuc(a1-2)Gal(b1-3)[Fuc(a1-4)]GlcNAc(b1-2)Man(a1-6)]Man(b1-4)GlcNAc(b1-4)[Fuc(a1-6)]GlcNAc(b1-4)[Fuc(a1-6)]GlcNAc
# Procedure, shortened: as §1
# Fuc(a1-2)Gal(b1-4)GlcNAc = target: Fuc(a1-2)Gal(b1-4)GlcNAc
# Procedure, shortened: as §1
# [3] = target: Fuc(a1-2)Gal(b1-4)GlcNAc(b1-2)Man
# Procedure, shortened: as §1
# [4] = target: Fuc(a1-2)[Gal(a1-3)]Gal(b1-4)GlcNAc(b1-3)GalNAc
# Procedure, shortened: as §1
# [5] = target: Fuc(a1-2)[GalNAc(a1-3)]Gal(b1-3)GalNAc(b1-3)Gal(a1-4)Gal(b1-4)Glc
# Procedure, shortened: as §1
# [6] = target: Fuc(a1-2)[GalNAc(a1-3)]Gal(b1-4)Glc
# Procedure, shortened: as §1
# [7] = target: Fuc(a1-2)[GalNAc(a1-3)]Gal(b1-4)GlcNAc(b1-3)Gal(b1-4)GlcNAc
# Procedure, shortened: as §1
# [8] = target: Fuc(a1-3)[Gal(b1-4)]GlcNAc6S
# Procedure, shortened: as §1
# Gal(a1-2)Gal = target: Gal(a1-2)Gal
# Procedure, shortened: as §1
# Gal(b1-3)Gal = target: Gal(b1-3)Gal
# Procedure, shortened: as §1
# Gal(b1-3)GalNAc(b1-3)Gal = target: Gal(b1-3)GalNAc(b1-3)Gal
# Procedure, shortened: as §1
# [9] = target: Gal(b1-3)GlcNAc(b1-3)Gal(b1-4)GlcNAc(b1-2)[Gal(b1-3)GlcNAc(b1-3)Gal(b1-4)GlcNAc(b1-6)]Man(a1-6)[Gal(b1-3)GlcNAc(b1-3)Gal(b1-4)GlcNAc(b1-2)Man(a1-3)]Man(b1-4)GlcNAc(b1-4)[Fuc(a1-6)]GlcNAc
# Procedure, shortened: as §1
# [10] = target: Gal(b1-3)GlcNAc(b1-3)Gal(b1-4)GlcNAc(b1-3)Gal(b1-4)GlcNAc(b1-2)[Gal(b1-3)GlcNAc(b1-3)Gal(b1-4)GlcNAc(b1-3)Gal(b1-4)GlcNAc(b1-6)]Man(a1-6)[Gal(b1-3)GlcNAc(b1-3)Gal(b1-4)GlcNAc(b1-3)Gal(b1-4)GlcNAc(b1-2)Man(a1-3)]Man(b1-4)GlcNAc(b1-4)[Fuc(a1-6)]GlcNAc
# Procedure, shortened: as §1
# [11] = target: Gal(b1-4)GlcNAc(a1-6)Gal(b1-4)GlcNAc
# Procedure, shortened: as §1
# [12] = target: Gal(b1-4)GlcNAc(b1-2)Man(a1-3)[GlcNAc(b1-2)Man(a1-6)]Man(b1-4)GlcNAc(b1-4)GlcNAc
# Procedure, shortened: as §1
# [13] = target: Gal(b1-4)GlcNAc(b1-2)Man(a1-6)[GlcNAc(b1-2)Man(a1-3)]Man(b1-4)GlcNAc(b1-4)GlcNAc
# Procedure, shortened: as §1
# [14] = target: Gal(b1-4)GlcNAc(b1-3)Gal(b1-3)GalNAc
# Procedure, shortened: as §1
# [15] = target: Gal(b1-4)GlcNAc(b1-3)Gal(b1-4)GlcNAc(b1-2)Man(a1-3)[Gal(b1-4)GlcNAc(b1-3)Gal(b1-4)GlcNAc(b1-2)Man(a1-6)]Man(b1-4)GlcNAc(b1-4)GlcNAc
# Procedure, shortened: as §1
# [16] = target: Gal(b1-4)GlcNAc(b1-3)Gal(b1-4)GlcNAc(b1-2)[Gal(b1-4)GlcNAc(b1-3)Gal(b1-4)GlcNAc(b1-6)]Man(a1-6)[Gal(b1-4)GlcNAc(b1-3)Gal(b1-4)GlcNAc(b1-2)Man(a1-3)]Man(b1-4)GlcNAc(b1-4)[Fuc(a1-6)]GlcNAc
# Procedure, shortened: as §1
# [17] = target: Gal(b1-4)GlcNAc(b1-3)Gal(b1-4)GlcNAc(b1-3)Gal(b1-4)GlcNAc(b1-2)Man(a1-3)[Gal(b1-4)GlcNAc(b1-3)Gal(b1-4)GlcNAc(b1-3)Gal(b1-4)GlcNAc(b1-2)Man(a1-6)]Man(b1-4)GlcNAc(b1-4)GlcNAc
# Procedure, shortened: as §1
# [18] = target: Gal(b1-4)GlcNAc(b1-3)Gal(b1-4)GlcNAc(b1-3)Gal(b1-4)GlcNAc(b1-2)[Gal(b1-4)GlcNAc(b1-3)Gal(b1-4)GlcNAc(b1-3)Gal(b1-4)GlcNAc(b1-6)]Man(a1-6)[Gal(b1-4)GlcNAc(b1-3)Gal(b1-4)GlcNAc(b1-3)Gal(b1-4)GlcNAc(b1-2)Man(a1-3)]Man(b1-4)GlcNAc(b1-4)[Fuc(a1-6)]GlcNAc
# Procedure, shortened: as §1
# [19] = target: Gal(b1-4)GlcNAc(b1-3)Gal(b1-4)GlcNAc(b1-3)[Gal(b1-4)GlcNAc(b1-3)Gal(b1-4)GlcNAc(b1-6)]GalNAc
# Procedure, shortened: as §1
# [20] = target: Gal(b1-4)GlcNAc(b1-3)Gal(b1-4)GlcNAc(b1-6)[Gal(b1-3)]GalNAc
# Procedure, shortened: as §1
# [21] = target: Gal(b1-4)GlcNAc(b1-6)Gal(b1-4)GlcNAc
# Procedure, shortened: as §1
# [22] = target: Gal3S(b1-4)[Fuc(a1-3)]GlcNAc
# Procedure, shortened: as §1
binder,measurement,setting,value
B1,glycan array binding signal (z-score),[1],-0.233
same,glycan array binding signal (z-score),[2],0.051
same,glycan array binding signal (z-score),Fuc(a1-2)Gal(b1-4)GlcNAc,-0.202
same,glycan array binding signal (z-score),[3],0.129
same,glycan array binding signal (z-score),[4],0.092
same,glycan array binding signal (z-score),[5],-0.533
same,glycan array binding signal (z-score),[6],-0.092
same,glycan array binding signal (z-score),[7],-0.256
same,glycan array binding signal (z-score),[8],0.212
same,glycan array binding signal (z-score),Gal(a1-2)Gal,-0.294
same,glycan array binding signal (z-score),Gal(b1-3)Gal,0.078
same,glycan array binding signal (z-score),Gal(b1-3)GalNAc(b1-3)Gal,-0.315
same,glycan array binding signal (z-score),[9],10.4
same,glycan array binding signal (z-score),[10],10.8
same,glycan array binding signal (z-score),[11],4.13
same,glycan array binding signal (z-score),[12],-0.978
same,glycan array binding signal (z-score),[13],-0.42
same,glycan array binding signal (z-score),[14],-0.633
same,glycan array binding signal (z-score),[15],2.6
same,glycan array binding signal (z-score),[16],2.5
same,glycan array binding signal (z-score),[17],2.57
same,glycan array binding signal (z-score),[18],2.85
same,glycan array binding signal (z-score),[19],2.76
same,glycan array binding signal (z-score),[20],1.3
same,glycan array binding signal (z-score),[21],-1.1
same,glycan array binding signal (z-score),[22],-0.293
